SRC3 inh = inhibitors of human steroid receptor coactivator 3 (SRC3); AID 588352; inhibition, % at 3.6 µM; HEK293 GAL4-SRC3 luciferase reporter, luminescence; Q9Y6Q9; actives 0.17% (n = 360,000);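 active means inhibition above a per-campaign cutoff, the mean of all compounds plus 3 SD, cut at about 60% in these data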;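 further: 0% = DMSO-treated cells and 100% = gossypol-treated cells at 36 µM; higher means less SRC3-driven luciferase light from the GAL4 reporter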
Target sequence (Q9Y6Q9 whole entry, looked up, the tested form may be a part): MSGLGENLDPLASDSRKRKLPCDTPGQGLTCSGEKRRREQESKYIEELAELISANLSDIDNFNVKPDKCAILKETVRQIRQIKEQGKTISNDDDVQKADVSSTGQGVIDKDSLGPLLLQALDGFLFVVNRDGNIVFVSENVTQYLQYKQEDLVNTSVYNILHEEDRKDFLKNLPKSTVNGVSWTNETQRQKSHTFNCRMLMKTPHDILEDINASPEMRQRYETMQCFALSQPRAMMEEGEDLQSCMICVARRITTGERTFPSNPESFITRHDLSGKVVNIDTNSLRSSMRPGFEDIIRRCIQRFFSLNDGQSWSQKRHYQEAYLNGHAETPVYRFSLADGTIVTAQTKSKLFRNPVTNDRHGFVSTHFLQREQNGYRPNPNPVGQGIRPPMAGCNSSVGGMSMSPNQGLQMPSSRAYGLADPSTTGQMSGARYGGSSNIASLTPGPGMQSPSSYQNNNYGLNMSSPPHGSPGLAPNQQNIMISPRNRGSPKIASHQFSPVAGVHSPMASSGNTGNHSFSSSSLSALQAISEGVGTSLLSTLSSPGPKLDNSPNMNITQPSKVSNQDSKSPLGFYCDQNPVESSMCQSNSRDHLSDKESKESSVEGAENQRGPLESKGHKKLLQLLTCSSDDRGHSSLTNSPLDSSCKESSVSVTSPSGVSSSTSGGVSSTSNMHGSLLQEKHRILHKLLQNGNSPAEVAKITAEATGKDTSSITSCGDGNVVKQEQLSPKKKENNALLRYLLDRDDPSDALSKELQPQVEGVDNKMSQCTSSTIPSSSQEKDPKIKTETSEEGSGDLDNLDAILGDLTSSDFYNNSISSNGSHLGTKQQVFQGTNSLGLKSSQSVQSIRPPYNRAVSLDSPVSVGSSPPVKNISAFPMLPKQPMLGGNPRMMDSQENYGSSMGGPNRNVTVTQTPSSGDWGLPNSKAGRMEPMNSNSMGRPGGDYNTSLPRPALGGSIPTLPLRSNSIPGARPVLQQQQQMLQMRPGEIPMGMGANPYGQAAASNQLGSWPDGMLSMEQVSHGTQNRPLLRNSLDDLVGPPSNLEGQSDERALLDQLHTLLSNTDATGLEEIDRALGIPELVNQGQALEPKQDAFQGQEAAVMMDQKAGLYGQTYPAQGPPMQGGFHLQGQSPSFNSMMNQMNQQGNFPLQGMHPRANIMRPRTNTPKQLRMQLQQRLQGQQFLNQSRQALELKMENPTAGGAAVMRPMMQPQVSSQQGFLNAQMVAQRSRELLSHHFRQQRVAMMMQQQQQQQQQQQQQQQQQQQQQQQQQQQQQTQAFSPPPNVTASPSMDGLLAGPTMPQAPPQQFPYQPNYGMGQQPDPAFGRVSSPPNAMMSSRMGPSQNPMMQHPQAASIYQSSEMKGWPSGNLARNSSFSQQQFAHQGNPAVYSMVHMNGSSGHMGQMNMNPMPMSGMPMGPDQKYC
SRC2 inh = human SRC2 (NCOA2) inhibition | HEK293 GAL4-SRC2 luciferase reporter, luminescence | actives 0.17% (n = 370,000) | inhibition, % at 9 µM | AID 651957 | Q15596;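 active means inhibition above the mean inhibition of all tested compounds plus 3 SD, set per campaign, cut at about 52% in these data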;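 further: 0% = DMSO treated cells and 100% = cells given Gossypol at 36 µM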
COUP-TFII inh = inhibitors of human COUP-TFII (NR2F2) | P24468 | HEK293T NGFI-A luciferase reporter, luminescence | inhibition, % at 8.6 µM | actives 0.7% (n = 370,000);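 active means inhibition above a per-plate cutoff, mean inhibition of test wells between control levels plus 3 SD, cut at about 38% in these data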;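 further: cells cotransfected with COUP-TFII expression vector driving the NGFI-A reporter; 0% = median of COUP-TF2 test wells and 100% = reporter-only cells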
SRC1 inh = inhibits human SRC1 coactivator. inhibition, % at 3.6 µM. AID 588354. HEK293 GAL4-SRC1 luciferase reporter, luminescence. actives 0.12% (n = 360,000);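 active means inhibition above the campaign mean plus 3 SD, with each screening campaign given its own cutoff, cut at about 60% in these data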;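 further: 0% = DMSO treated cells and 100% = gossypol at 36 µM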
NR5A2 inv ag = suppresses constitutive activity of human LRH-1. HEK293T StAR-luciferase reporter, LRH-1 transfected, 24 h. inhibition, % at 3.6 µM. actives 0.13% (n = 360,000);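 active means inhibition above the mean inhibition of all tested compounds plus 3 SD, cut at about 73% in these data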;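 further: 0% = DMSO wells and 100% = reporter-only cells lacking LRH-1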
VP16 Luc counter = counter-screen for COUP-TFII antagonists: inhibitors of VP16; shares compounds with COUP-TFII inh; HEK293 Gal4-VP16 luciferase reporter, luminescence; inhibition, % at 8.5 µM; actives 25% (n = 2,500); in the data active means inhibition above about 13%
NR2F2 inh conf = confirmation of human COUP-TFII (NR2F2) inhibitors; shares compounds with COUP-TFII inh; HEK293 NGFI-A luciferase reporter, luminescence; inhibition, % at 8.5 µM; actives 45% (n = 2,500); AID 687008;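 active means mean inhibition over three repeats above a set limit taken from the earlier primary screen, cut at about 38% in these data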;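 further: 100% = cells given the luciferase reporter alone without the COUP-TF2 vector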
The depositor's hits bear a star; . = not tested or not shown. Rows were chosen to be rich in hits. Some 0.81% of all compounds tested hit in one or more screens of this group.

SMILES	SRC3 inh	SRC2 inh	COUP-TFII inh	SRC1 inh	NR5A2 inv ag	VP16 Luc counter	NR2F2 inh conf
Cn1nc(C(C)(C)C)cc1C(=O)NCc1ccc(N2CCCC2=O)cc1	38.0	18.1	69.0*	14.6	35.4	-0.6	52.0*
C=CCN(CC#CC(=C)C)CC1CC1	.	13.8	-13.0	.	.	.	.
O=C(Nc1nc2ncccn2c1-c1ccccc1)c1ccccc1	.	4.1	-3.8	.	.	.	.
O=C(Nc1nc2cc3c(cc2s1)OCCO3)C1=COCCO1	65.2*	68.2*	81.2*	54.3	44.2	56.5*	76.7*
C#CCN(C[C@@H]1[C@@H](OC(=O)NCc2ccccc2F)[C@@H](OC(=O)NCc2ccccc2F)Cn2c(=O)ccc(=O)n21)S(=O)(=O)c1ccc(C)cc1	35.6	22.1	63.1*	4.9	25.4	23.4*	36.5
CCOc1ccc(CN(C)C(=O)CCc2ccc(S(=O)(=O)N3CCCCCC3)cc2)cc1	24.5	24.1	41.4*	5.0	20.4	1.1	19.4
Nc1ccc(-c2cc3ccccc3oc2=O)cc1	64.8*	85.5*	87.8*	41.8	56.5	81.3*	79.6*
CC(C)(C)c1ccc(-c2noc(CCC(=O)NCc3ccco3)n2)cc1	14.7	63.3*	38.1*	3.3	37.2	25.4*	57.2*
CC(=O)NC1C(=O)N(CCc2ccccc2)c2ccc(Br)cc21 (centres undefined)	14.8	5.4	15.4	-3.0	4.1	.	.
COc1cc2c(cc1OC)C(c1c(Cl)cccc1Cl)=NCC2	-49.8	22.2	72.3*	-31.7	-2.8	12.0	57.7*
COc1ccc(NC(=O)c2cccc(S(=O)(=O)N3CCN(c4ccccc4)CC3)c2)c(OC)c1	-8.7	-2.2	14.3	-1.6	-2.9	.	.
CCOc1ccc(-c2csc(N3CCC(C(N)=O)CC3)n2)cc1	.	.	-35.4	.	.	.	.
COc1cc(N)ccc1Nc1c2ccccc2nc2ccccc12	-36.9	.	.	8.1	24.2	.	.
Cc1oc2cc3oc(=O)c(CCC(=O)N4CCC(C(=O)O)(c5ccccc5)CC4)c(C)c3cc2c1C	11.3	3.5	-4.8	16.2	16.7	.	.
O=S1(=O)c2c(cccc2N2CCSCC2)Oc2ccccc2CN1Cc1cn(Cc2cccc(F)c2)nn1	.	-18.4	-12.2	.	.	.	.
Cc1ccccc1NC1=C/C(=N\S(=O)(=O)c2ccc(C(=O)O)cc2)c2ccccc2C1=O	1.4	-22.3	-19.0	3.9	16.9	.	.
C#Cc1ccc(NC(=O)C2(C)CCN2C(=O)Cc2ccc(C(C)(C)C)cc2)cc1 (centres undefined)	8.1	21.2	61.5*	9.6	42.5	2.5	42.9*
CCN(CC)C(=O)c1ccc(C(CCOC(=O)Oc2ccccc2)c2ccc(OC)cc2)cc1 (centres undefined)	.	10.7	1.3	.	.	.	.
COc1cccc(NC(=O)C2CCCN2C(=O)Nc2ccc(Cl)cc2)c1 (centres undefined)	.	-24.2	-7.2	.	.	.	.
Cc1ccc(NC(=O)CSc2nn(-c3ccccc3)c(=S)s2)cc1S(=O)(=O)N(C)C	18.2	26.6	68.1*	-0.2	28.7	2.3	63.1*
COc1ccc(S(=O)(=O)/N=C2\C=C(Nc3ccc(O)cc3)C(=O)c3ccccc32)cc1	88.0*	73.9*	70.7*	89.5*	92.6*	83.0*	91.6*
O=C(NCCCc1ccccc1)C1CCN(c2nc(-c3ccc(Br)cc3)cs2)CC1	.	.	37.4*	.	.	-1.1	0.9
Cc1ccc(NC(=O)COc2ccccc2C(N)=O)cc1S(=O)(=O)N1CCCCCC1	12.9	40.7	60.4*	12.5	23.4	-6.9	46.2*
O=C(CCN1C(=O)/C(=C/c2ccccc2)SC1=S)Nc1ccccn1	-11.5	-14.8	-0.6	12.3	-2.7	.	.
CC1Cc2ccccc2N1C(=O)CSc1nnc2n1C(C)(C)Cc1ccccc1-2 (centres undefined)	-1.6	5.1	8.9	7.0	11.6	.	.
SMILES	SRC3 inh	SRC2 inh	COUP-TFII inh	SRC1 inh	NR5A2 inv ag	VP16 Luc counter	NR2F2 inh conf
C[C@@H]1CN(c2ccc(N3CCN(C(=O)OC(C)(C)C)C[C@@H]3C)cc2C#N)CCN1Cc1ccccc1	.	28.5	3.6	.	.	.	.
CCc1ccc(/C=C2\SC(=S)N(CCCC(=O)Nc3ccccc3C(=O)O)C2=O)cc1	0.8	21.8	-6.3	-0.5	7.5	.	.
O=C(c1ccccc1)C1CCN(c2ncnc3sccc23)CC1	.	.	73.7*	.	.	5.5	62.0*
Cc1sc2ncnc(NCC(O)c3ccc([N+](=O)[O-])cc3)c2c1C (centres undefined)	-9.3	-8.6	62.5*	-0.3	43.0	6.3	50.0*
COc1ccc(C(O)c2nc3ccccc3n2C)cc1OC (centres undefined)	21.3	-8.3	47.5*	15.3	17.7	1.2	31.8
Cc1ccccc1CN1CCCCC(NC(=O)C2CCCCC2)C1=O (centres undefined)	.	-4.6	-4.9	.	.	.	.
Nc1c(Cl)ncnc1NCCc1ccc(O)cc1	14.0	21.5	47.3*	26.9	20.8	6.3	31.7
Cc1ccc2c(c1)-c1c(cnn1CC(=O)NCCc1ccc(Cl)cc1)CO2	.	-2.5	7.6	.	.	.	.
COC(=O)NCC(c1cccnc1)N1CCN(c2ccccc2)CC1 (centres undefined)	-38.8	-5.8	1.3	-25.7	-3.4	.	.
NC(Cc1ccc(Cl)cc1)c1csc(NC(=O)NCCc2ccccc2)n1 (centres undefined)	-13.0	3.1	-9.3	15.1	-14.1	.	.
O=C1/C(=C/c2ccncc2)CCC/C1=C\c1ccncc1	-21.8	74.2*	84.5*	-165.3	29.7	65.9*	89.7*
COc1ccc(OCC(=O)N2CCN(c3nnc(-c4ccc(C)cc4)c4ccccc34)CC2)cc1	27.1	9.4	37.8*	7.3	16.9	-7.2	16.1
CC(=O)Nc1ccc(S(=O)(=O)N2CCN=C2SCc2ccc([N+](=O)[O-])cc2)cc1	26.9	15.6	48.0*	13.2	21.1	1.4	22.3
Cc1cccc(Oc2ccc(NC(=O)c3ccccc3C(=O)O)cc2)c1C	-7.7	-38.5	24.8	-29.2	22.0	.	.
C=CCNC1CCC12CCC(c1ccccc1)CC2 (centres undefined)	.	.	-4.8	.	.	.	.
Cc1noc(C)c1CSCC(=O)N1CCN(c2ccc([N+](=O)[O-])cc2)CC1	12.8	19.1	37.7*	4.6	29.6	2.0	26.1
O=C(c1ccc(Cl)cc1)N1CCC(Oc2cccnc2)CC1	.	-2.1	19.5	.	.	.	.
CCC(C)N(C(=O)CSc1nnc(-c2cccnc2)n1C1CCCCC1)C(C)CC (centres undefined)	.	-2.8	12.9	.	.	.	.
CCCn1c2c(c(=N)c3c1CCC3)CCC2	22.1	7.4	21.8	-10.4	12.9	.	.
CCC(C(=O)Nc1ccccc1N1CCCC1)c1cccc(C)c1 (centres undefined)	.	-8.2	7.7	.	.	.	.

Screening results: PubChem BioAssay, The Scripps Research Institute Molecular Screening Center
